# MITF inh: MITF inhibitors, primary screen, biochemical, AlphaScreen, human; Microphthalmia-associated transcription factor (Homo sapiens), O75030; AlphaScreen MITF homodimerization, bead proximity signal; inhibition, % at 2.6 µM; 650,000 tested, 0.91% active; in the data active means inhibition above about 50%;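 further: 0% = vehicle wells with protein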
# FBW7 act: FBW7 E3 ligase activators, primary screen, biochemical, AlphaScreen, human. F-box/WD repeat-containing protein 7 (Homo sapiens), Q969H0. 650,000 tested, 0.13% active. AlphaScreen FBW7–phospho-cyclin E peptide binding, activator screen. normalized activity (activation), % at 26.1 µM. AID 1259310, 2017; in the data active means normalized activity above about 1.9%;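 further: purified mutant Fbw7 with reduced substrate affinity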
# Target sequence (Q969H0 whole entry, looked up): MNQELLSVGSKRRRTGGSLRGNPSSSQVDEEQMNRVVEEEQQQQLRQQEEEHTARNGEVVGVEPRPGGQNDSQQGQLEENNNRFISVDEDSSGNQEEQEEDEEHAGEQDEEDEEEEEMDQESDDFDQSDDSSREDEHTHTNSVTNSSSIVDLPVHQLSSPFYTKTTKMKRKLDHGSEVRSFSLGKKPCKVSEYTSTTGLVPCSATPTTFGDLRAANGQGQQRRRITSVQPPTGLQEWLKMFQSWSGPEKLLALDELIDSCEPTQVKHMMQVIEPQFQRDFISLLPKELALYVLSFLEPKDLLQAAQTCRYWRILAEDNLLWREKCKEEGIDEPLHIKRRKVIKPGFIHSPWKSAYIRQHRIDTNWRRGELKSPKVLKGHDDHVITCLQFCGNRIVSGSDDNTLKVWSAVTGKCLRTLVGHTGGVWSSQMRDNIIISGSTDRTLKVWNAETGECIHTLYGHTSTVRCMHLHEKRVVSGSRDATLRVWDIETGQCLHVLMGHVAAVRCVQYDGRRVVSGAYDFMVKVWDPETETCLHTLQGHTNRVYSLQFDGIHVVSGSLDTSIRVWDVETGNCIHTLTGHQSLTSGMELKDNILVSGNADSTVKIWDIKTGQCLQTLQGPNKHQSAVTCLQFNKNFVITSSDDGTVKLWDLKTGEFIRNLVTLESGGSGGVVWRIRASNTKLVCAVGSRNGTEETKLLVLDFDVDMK
# GPR151 ag: activators of human GPR151, primary screen, cell-based, PathHunter beta-arrestin, luminescence; G-protein coupled receptor 151 (Homo sapiens), Q8TDV0; PathHunter beta-arrestin GPR151 cells; activation, % at 11.2 µM; 650,000 tested, 1% active; in the data active means activation above about 4.9%;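 further: 0% = median of compound wells and 100% = cells with positive control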
# TEAD-YAP inh: TEAD-YAP interaction inhibition, primary screen, TEAD-YAP interaction inhibitor project, luminescence, HEK-TIYL cells; AID 1259422, 2018; 640,000 tested, 1.4% active; inhibition, % at 9.12 µM; TEAD-Gal4/YAP UAS-luciferase luminescence; in the data active means inhibition above about 32%;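 further: 0% = median of test compound wells and 100% = reference inhibitor wells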
# GPR151 confirm: GPR151 activators, triplicate retest, confirmation, cell-based, PathHunter beta-arrestin, luminescence; activation, % at 11.2 µM; GPR151 PathHunter beta-arrestin cells, 90 min; % of EA-reagent control over plate median; AID 1508609, 2020; 6,700 tested, under 10 active; shares compounds with GPR151 ag;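 active means mean percent activation across replicates above the confirmation screen cutoff of 4.91%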
# GPR119 counter: GPR119 activators in beta-arrestin cells, counter-screen for GPR151 activator project, cell-based, PathHunter beta-arrestin, luminescence, triplicate; shares compounds with GPR151 ag; 90 min; 0 = compound-well median, 100 = enzyme-acceptor control; activation, % at 11.2 µM; 6,700 tested, 0.3% active; AID 1508611, 2020;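 active means mean percent activation in the counterscreen above 29.09%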;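 further: counterscreen on off-target GPR119 to flag nonselective hits from the GPR151 activator screen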
# The depositor's hits bear a star; / = no result shown; ! = not confirmed by another sample. In the library only some 3.4% were active in any assay of this set; here they are far more common.
SMILES,MITF inh,FBW7 act,GPR151 ag,TEAD-YAP inh,GPR151 confirm,GPR119 counter
CCOc1ccc(C=Nc2ccc(C(C)=O)cc2)c(O)c1,5,0,5.6*,-32,-1,-13
Cc1ccccc1C1CC(=O)Nc2cc3c(cc21)OCO3 (stereo not given),11,0,6.0*,6,0,6
COc1cc(/C=C2/C(=O)Nc3ccccc32)cc(OC)c1O,1,0,1,-11,/,/
O=C(NCCc1ccccc1)C(=O)NCC1CCCN1S(=O)(=O)c1cccs1 (stereo not given),9,0,7.3*,6,-1,-10
O=C(NCc1ccc(F)c(F)c1)c1c[nH]c2cc(-c3cn[nH]c3)ccc12,17,0,-2,-5,/,/
Cc1cc(CN(C)C(=O)CC2C(=O)NCCN2Cc2cccc(Oc3ccccc3)c2)n[nH]1 (stereo not given),9,0,0,8,/,/
CCOCCCNC(=O)C1CCC(Cn2c(=O)[nH]c3ccccc3c2=O)CC1 (stereo not given),-1,0,0,-1,/,/
Cc1c(C(=O)N/N=C/c2ccc(-c3ccc(Cl)c(C(=O)O)c3)o2)sc(N)c1C#N,-1,0,1,8,/,/
CC1CN(CCOCCOc2c(Cl)cccc2Cl)CC(C)O1 (stereo not given),7,0,8.4*,13,0,4
C/C(=N\NC(=O)CCc1ccccc1)c1ccncc1,-14,0,7.2*,-10,0,1
CCOC(=O)C1=[N+]([O-])OC(C(=O)OCC)C1CC(C)=O (stereo not given),48,0,-1,-4,/,/
N=c1oc2ccc(Br)cc2cc1-c1nc2ccccc2c(=O)[nH]1,-9,0,2,-3,/,/
COc1ccc2c(c1)CC(C(=O)Nc1ccc(-c3cn[nH]c3C)cc1OCCN1CCCC1)CO2 (stereo not given),-5,0,0,-3,/,/
CC(=O)Oc1ccc(C(=O)c2ccccc2)c(OC(C)=O)c1,11,0,5.6*,10,0,-1
CN1C(=O)C(O)(CC(=O)c2cccnc2)c2ccccc21 (stereo not given),18,0,14*,9,-1,-13
O=C(NC1CCCC1)c1ccccc1[N+](=O)[O-],21,1,-1,-5,/,/
CCCCC(c1nnnn1CCOC)N1CCN(c2ccccc2)CC1 (stereo not given),7,0,5.1*,-1,1,9
CCC1CCc2c(sc3nc(SCC(=O)Nc4c(C)cccc4C)n(-c4ccccc4)c(=O)c23)C1 (stereo not given),27,0,8.1*,1,0,-4
Cc1cccc(C(=O)NC(=S)Nc2cccc(C(=O)O)c2)c1,-2,0,-1,-42,/,/
CCOC(=O)c1cccc2c3c([nH]c12)C(C(=O)OCC)CCC3 (stereo not given),-9,0,5.0*,-4,0,-6
COc1ccccc1OCC(=O)NCc1ccc(C)cc1,-3,1,5.4*,-12,0,4
FC(F)(F)c1cccc(CNc2cc(Nc3nccc4ccccc34)ncn2)c1,15,0,6.7*,-2,0,-4
O=[N+]([O-])c1ccccc1S(=O)(=O)c1ccccc1[N+](=O)[O-],16,1,5.5*,10,0,-1
CC(C)OC(=O)c1c(NC(=O)COc2ccc(Cl)cc2)sc2c1CCCC2,7,0,-1,9,/,/
CCCNC(=O)C1CCN(C(=O)N2CC(C)Oc3ccccc32)CC1 (stereo not given),-5,0,-2,5,/,/
SMILES,MITF inh,FBW7 act,GPR151 ag,TEAD-YAP inh,GPR151 confirm,GPR119 counter
COc1ccc(-c2nc(NC3CC3)c3ncn(Cc4ccc(C(F)(F)F)cc4)c3n2)cn1,17,0,-2,-5,/,/
Cc1cc(C=C2C(=O)c3ccccc3C2=O)c(C)n1-c1ccc(S(N)(=O)=O)cc1,-6,0,1,6,/,/
COc1cc(C(=O)NC2CCCCCCC2)cc(OC)c1OC,14,0,1,-2,/,/
O=S(=O)(Cc1ccc2c(c1)OCO2)c1ccc2ccccc2c1,12,0,5.8*,-7,0,-12
COc1ccc(C2CC(=O)N3C(=C2C#N)SCC3(O)c2ccc(OC)c(OC)c2)cc1 (stereo not given),10,0,-1,-9,/,/
Nc1nnc(Cc2cccc(Br)c2)s1,11,0,11*,1,1,22
CC12CCC(C(=O)NCCN3CCOCC3)(OC1=O)C2(C)C (stereo not given),13,0,5.9*,-13,0,-5
CN(C)c1cccc(Nc2ccc(-n3cc(CC(=O)Nc4ccc5c(c4)OCO5)c4ccccc43)nn2)c1,9,0,-1,-19,/,/
COc1ccc(C(=O)N/C(=C/c2cccc([N+](=O)[O-])c2)C(=O)Nc2cc(Cl)ccc2C)c(Cl)c1,-11,0,12*,-8,0,-6
Cc1cccc(NC(=O)c2sc3nc4c(c(-c5ccc(C)o5)c3c2N)CCCC4)c1,11,0,0,-12,/,/
NC(=O)C1CCN(C(=O)CCCn2c(=S)[nH]c3cc4c(cc3c2=O)OCO4)CC1,16,0,1,-4,/,/
O=C(NCc1ccccc1)/C(=C\c1ccc(Cl)cc1)NC(=O)c1ccco1,-18,1,-1,3,/,/
NS(=O)(=O)c1cccc(NC(=O)CCNS(=O)(=O)c2ccc3c(c2)OCCO3)c1,7,0,1,-16,/,/
S=C(Nc1ccc2c(c1)OCO2)Nc1cnccn1,9,0,5.6*,-25,1,0
O=C(CSc1cn(CCNC(=O)c2c(F)cccc2F)c2ccccc12)NC1CCCCC1,3,0,1,6,/,/
O=C(CSc1cn(CC(=O)N2CCOCC2)c2ccccc12)NC1CCCC1,-12,0,5.4*,-2,0,3
COc1ccc(N2CCN(C(=O)C(c3ccccc3)c3ccccc3)CC2)nn1,7,0,5.7*,3,1,1
CCCn1c2ccccc2c2nnc(SCC(=O)Nc3nncs3)nc21,2,0,0,-7,/,/
CC(=O)N1CCc2cc(NS(=O)(=O)c3ccc4ccccc4c3)ccc21,8,0,5.0*,-5,1,3
